NPC1 promoter act: qHTS Assay for NPC1 Promoter Activators. 2.4% of 320,000 active. Huh7 NPC1 promoter luciferase reporter, 24 h. AID 485313, 2010. Potency, µM (titrated, usually from 9.22 µM), for the others: at the highest dose activation, usual class: activators; note: % of control where 0% means no effect; nearly all actives have a fitted effect of over 60% in size
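Luminescence read-out of NPC1 promoter-driven luciferase in stably transfected Huh7 cells; compounds delivered in DMSO and left 24 h at 37C, 5% CO2, qHTS titration format.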
ELG1 repair inh: qHTS screen for small molecules that inhibit ELG1-dependent DNA repair in human embryonic kidney (HEK293T) cells expressing luciferase-tagged ELG1 | HEK293T ELG1-luciferase reporter, luminescence, 16 h; DNA damage induced by 5-fluorouridine | Potency, µM (highest dose often 46.1 µM), for the others: at the top dose activity change, negative = inhibition, most hits filed as inhibitors | 2.3% of 330,000 active | AID 504467, 2011; note: % is set by controls: 0 for no effect and ±100 for the full control effect; nearly all actives have a fitted effect of over 55% in size
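Step one: seed 2,000 cells per well. Step two: pin-transfer compound or DMSO alongside 5-fluorouridine. Step three: incubate 16 hr, 37 °C, 5% CO2. Step four: add ONE-Glo, wait 30 min, read luminescence.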
ELG1 genotoxic: qHTS screen for small molecules that induce genotoxicity in human embryonic kidney (HEK293T) cells expressing luciferase-tagged ELG1 | HEK293T ELG1-luciferase reporter, luminescence, 16 h | Potency, µM (highest dose often 46 µM), inactives show at the top dose activity change, positive = activation, usual class: activators | 1.3% of 330,000 active; note: % of control where 0% means no effect; nearly all actives have a fitted effect of over 60% in size
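HEK293T cells expressing luciferase-tagged ELG1 were exposed to compound or DMSO vehicle for 16 hr at 37 °C and 5% CO2. Luciferase activity was then measured with ONE-Glo after 30 min at room temperature.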
Rab9 promoter act: qHTS Assay for Rab9 Promoter Activators; Huh7 Rab9 promoter-luciferase reporter, luminescence, 24 h; Potency, µM (highest dose often 9.22 µM), inactives show at the top dose activation, negative = inhibition, most hits filed as activators; 2.8% of 320,000 active; note: % of control where 0% means no effect; nearly all actives have a fitted effect of over 60% in size
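Luminescence read-out: Huh7 cells stably expressing Rab9-luciferase, treated 24 h with compound at 37 °C, then lysed with luciferase reagent for 10 min at ambient before reading.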
FLuc counter: qHTS profiling assay for firefly luciferase inhibitor/activator using purifed enzyme and Km concentrations of substrates (counterscreen for miR-21 project). Potency, µM (titrated, usually from 57.5 µM), for the others: at the highest dose activity change, negative = inhibition, hits mostly inhibitors. Luciferin 4-monooxygenase (Photinus pyralis), P08659. purified FLuc, Km substrates, luminescence inhibition. 6.9% of 360,000 active;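 note: plate controls were vehicle for no effect and reference inhibitor for full effect; nearly all actives have a fitted effect of over 55% in size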
Target sequence (P08659 whole entry, looked up): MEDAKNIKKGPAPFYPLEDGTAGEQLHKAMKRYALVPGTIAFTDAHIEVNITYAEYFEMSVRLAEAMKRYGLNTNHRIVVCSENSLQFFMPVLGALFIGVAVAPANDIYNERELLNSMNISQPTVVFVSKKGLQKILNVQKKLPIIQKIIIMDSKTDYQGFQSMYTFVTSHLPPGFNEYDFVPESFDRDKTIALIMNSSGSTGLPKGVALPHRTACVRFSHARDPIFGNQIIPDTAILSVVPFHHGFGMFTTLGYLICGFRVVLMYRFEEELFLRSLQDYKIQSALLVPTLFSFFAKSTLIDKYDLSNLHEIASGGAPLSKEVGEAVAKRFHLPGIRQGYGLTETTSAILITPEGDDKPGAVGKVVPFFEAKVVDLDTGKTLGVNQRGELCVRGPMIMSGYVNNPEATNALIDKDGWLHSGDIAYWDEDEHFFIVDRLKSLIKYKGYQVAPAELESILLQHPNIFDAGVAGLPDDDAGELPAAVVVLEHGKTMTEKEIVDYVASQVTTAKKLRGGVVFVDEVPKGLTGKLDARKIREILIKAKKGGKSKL
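Biochemical qHTS of compounds, final roughly 60 µM downward over six points, against 10 nM purified firefly luciferase using Km concentrations of substrates (10 uM D-luciferin, 10 uM ATP) in Tris acetate pH 7.5 buffer; luminescence output.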
SMN2 splice up: qHTS Assay for Enhancers of SMN2 Splice Variant Expression; HEK293 SMN2-luciferase splicing reporter, luminescence, 30-36 h; Potency, µM (series often up to 46.1 µM), for the others: top-dose activity change, positive = activation, hits mostly activators; 2.8% of 210,000 active; note: % of control where 0% means no effect; nearly all actives have a fitted effect of over 55% in size
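HEK293 cells carry an SMN2 […]–luciferase reporter in which exon 7 inclusion puts luciferase in frame. Cells were plated 10-12 h before compound addition, then incubated 30-36 h at 37C. ONE-Glo luminescence was read; sodium butyrate at 4.5 mM final served as control.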
* = called active by the depositor; ? = inconclusive; . = no result given; [ ] = remark or other dose. Hits are enriched below; roughly 9.2% of the tested compounds scored in any of these assays. Calls come from the whole dose curve; as a rule, active = well fitted curve in the direction sought with a large enough effect; inconclusive = small, poorly fitted or top-dose-only effect, or another doubt; inactive = no such curve, though single readings can be large; an effect the other way counts as inactive or inconclusive. Potency is the fitted concentration of half-maximal effect.

SMILES	NPC1 promoter act	ELG1 repair inh	ELG1 genotoxic	Rab9 promoter act	FLuc counter	SMN2 splice up
COCc1cc(C)nc2sc(C(=O)Nc3ccccc3OC)c(N)c12	-7.4%	?	-1.1%	-1.0%	16.9µM*	.
COc1ccc(-n2nc3c(c2NC(=O)CCl)CSC3)cc1	-26.9%	?	-4.6%[9.26 µM]	-13.6%	-0.3%	.
CCCc1cc2c(=O)c(-c3ccc4c(c3)OCCO4)c(C)oc2cc1OS(C)(=O)=O	-0.8%	13µM*	-9.2%	2.2%	-7.4%	-73.6%
CN(c1ccc(C(=O)N2CCN(Cc3ccc4c(c3)OCO4)CC2)cc1)S(=O)(=O)c1ccccc1	-3.3%	23.1µM*	-16.3%	-17.4%	2.3%	-68.7%
COc1cccc(N2CC(NC(=O)c3ccc(S(=O)(=O)N4CCCC4)cc3)CC2=O)c1 (stereo not given)	.	.	.	.	2.8%	.
COc1cc(C(=O)Nc2c(C)cc(C)cc2C)c([N+](=O)[O-])cc1OC	-1.6%	-2.0%	-1.2%	-1.4%	-1.2%	-5.3%
CCOC(=O)c1cccc(NC(=O)c2ccc3nc(CCc4ccccc4)oc3c2)c1	.	.	.	.	-23.3%	.
O=C(c1cccnc1)N1CCN(c2c(Cl)cccc2[N+](=O)[O-])CC1	-2.4%	-15.0%	-1.3%	-4.2%	8.0%	-22.5%
O=C1c2ccccc2-c2onc3c(Oc4ccccc4)cc(O)c1c23	8.6%	?	?	0.7%	?	11.2µM*
Cc1nn(-c2ccccc2C(=O)O)c(=O)c2ccccc12	-1.1%	24.5%	-7.3%	-1.8%	-3.0%	.
Clc1nc2c(-c3ccccc3)nnn2c2ccccc12	0.1%	?	-10.3%	-1.2%	1.51µM*	.
Cc1ccc([N+](=O)[O-])cc1NC(=S)NC(=O)c1cccs1	-0.5%	12.9%	2.2%	3.6%	2.2%	8.2%
O=C(N/N=C/c1cc(Br)cs1)c1ccc2c(c1)OCCO2	2.8%	?	15.2%	?	1.35µM*	.
Cc1ccc(Cl)cc1NC(=O)Nc1cccc(OCc2cc(=O)n3ccccc3n2)c1	.	.	.	.	-7.0%	.
CCN(CC)c1ccc(C(=O)NNC(=O)CN2C(=O)NC3(CCCCC3)C2=O)cc1	-5.7%	11.1%	9.0%	0.8%	9.53µM*	.
Cn1c(SCC(=O)N2c3ccccc3Sc3ccc(Cl)cc32)nnc1-c1ccco1	-2.0%	18.4µM*	-4.9%	0.4%	0.7%	-12.0%
CCOC(=O)c1c(C)[nH]c(C(=O)OCC(=O)N2CCN(S(=O)(=O)c3ccc(C)cc3C)CC2)c1C	0.2%	12.6µM*	-5.9%	-8.8%	-0.1%	.
Cc1ccc(NC(=O)N2CCCc3ccccc32)cc1	10.5%	11.3%	7.0%	16.6%	?	.
Cc1cc(N2CCOCC2)n2ncc(-c3ccccc3Cl)c2n1	2.51µM*	?	9.2µM*	2.51µM*	2.69µM*	.
COc1ccc(NS(=O)(=O)c2cccc(C(=O)NNC(=O)NCCCl)c2)cc1	-1.1%	11.1%	-2.1%	2.8%	3.0%	4.6%
CCN(CC)S(=O)(=O)c1ccc(C(=O)N2CCN(CCN3C(=O)c4cccc5cccc(c45)C3=O)CC2)cc1	-5.8%	4.1%	1.5%	-7.6%	1.5%	-11.1%
COc1ccc(C)cc1N(CC(=O)NCCSCc1ccco1)S(=O)(=O)c1ccc(C)cc1	-4.9%	?	-19.5%	6.5%	-2.6%	.
O=C(CSc1ncc(S(=O)(=O)c2ccc(Cl)cc2)c(=O)[nH]1)Nc1ccc2c(c1)OCCO2	.	.	.	.	12µM*	-1.0%
O=C(O)c1cccc(CSc2nnc(Cc3ccccc3)o2)c1	27.9%	?	?	?	19µM*	15.8µM*
O=C(Nc1ccc(Br)cc1)NC1CCCCCCC1	2.24µM*	?	?	3.98µM*	6.75µM*	.
SMILES	NPC1 promoter act	ELG1 repair inh	ELG1 genotoxic	Rab9 promoter act	FLuc counter	SMN2 splice up
Cc1cc(C)n(-c2ccc(OCC(=O)O)nn2)n1	0.8%	17.3%	-3.9%	1.0%	5.1%	11.1%
COc1ccc(CN(C)C(=O)c2oc3ccccc3c2CSC)cc1F	0.4%	4.3%	-0.4%	-2.1%	5.4%	.
CC(=O)c1c(C)[nH]c(C(=O)NCCC2=CCCCC2)c1C	3.55µM*	?	9.2µM*	?	12µM*	?
O=Nc1ccc(NOC(=O)c2ccc(Br)cc2)cc1	2.6%	2.8%	-2.4%	-4.8%	0.0757µM*	3.3%
O=C(Cn1cnc2ccccc2c1=O)Nc1ccc2c(c1)OCO2	23.9%	?	?	?	19µM*	?
Cc1ccc(Nc2nc(NCc3ccco3)c3ccccc3n2)cc1	5.5%	?	-16.3%	0.2%	21.3µM*	-75.8%
CCc1nnc2c(Nc3cc(OC)c(Cl)cc3OC)nc3ccccc3n12	.	.	.	.	3.4%	-5.9%
N=c1n(CCN2CCCCC2)c2ccccc2n1CC(=O)c1ccc(Cl)c(Cl)c1	1.0%	?	-1.8%	1.3%	-5.0%	.
CC(=O)c1c(C)[nH]c(C(=O)Nc2ccc(Cl)c(S(=O)(=O)N(C)C)c2)c1C	3.55µM*	?	18.3µM*	3.16µM*	16.9µM*	11.2µM*
C/C(=N\NC(=O)COc1ccccc1-c1ccccc1)c1ccccn1	-17.0%	?	?	-24.2%	-5.7%	-58.3%
CC(=O)Nc1ccc(N=Cc2ccc(OCc3ccccc3)cc2)cc1	-2.5%	?	?	0.3%	23.9µM*	?
CCOc1nc(NCc2ccco2)nc(Nc2ccc(OC)cc2)n1	-1.4%	?	7.8%	2.2%	?	12.3%
Cc1nn(-c2nc3ccccc3[nH]2)c(N)c1-c1ccccc1	1.58µM*	?	?	0.631µM*	1.9µM*	2µM*
O=C(COc1ccccc1)N1CCc2ccccc21	?	?	?	1.26µM*	5.36µM*	14.1µM*
COc1cc(SC)ccc1C(=O)OC(C)C(=O)NC1CCCC1 (stereo not given)	7.0%	?	-7.2%	-0.8%	-6.6%	-11.2%
CC(=O)c1c(C)[nH]c(C(=O)OCC(=O)Nc2cc(C)on2)c1C	2.0%	-28.1%	5.8%	-2.1%	0.9%	-39.4%
COc1cc(OC)cc(C(=O)NCC(=O)OCC(=O)Nc2ccc(C)c(S(=O)(=O)N3CCOCC3)c2)c1	-0.2%	5.4%	-3.3%	-12.7%	2.8%	.
CCn1c(COc2ccc(OC)cc2)nc2ccccc21	?	?	16.9%	?	13.5µM*	1.0%
Clc1ccccc1OCCn1cnc2ccccc21	26.5%	?	?	?	16.9µM*	-19.4%
CCSc1nnc(NC(=O)CSc2nnc(-c3c[nH]c4ccccc34)n2C)s1	1.5%	-0.1%	0.0%	-0.2%	-13.1%	6.3%
O=[N+]([O-])c1ccc2nc(-c3ccccc3)oc2c1	2.82µM*	?	?	3.16µM*	9.53µM*	11.2µM*
CCc1cnc2c(c1SCC(=O)Nc1cc(Cl)ccc1OC)c(=O)n(C)c(=O)n2C	.	.	.	.	-9.4%	.
Nc1ccc(N=Nc2ccc(N)cc2)cc1	?	?	?	?	7.57µM*	14.1µM*
